Data reported in the supplement of paper PMC10515830.
Structures can show the parent of a compound that is named as a salt.

Columns and labels:
Settings in all cases: 10 µM; exposure time 6 h
[1] = tested on: Danio rerio larvae (5 dpf); assay: difference in excitability vs DMSO (percentage points); higher = more excitable than DMSO
Procedure, shortened: (§1)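 Wild-type zebrafish larvae at 5 dpf were kept in 96-well plates and exposed for 6 h to 100 µL egg water holding library compound at a final concentration of 10 µM. From 3 h into exposure, the plates were held at 28.5 ℃ and photographed every 6 s through a 3-h programme of moving lines and 100 ms, 400Hz tones. Each behaviour was scored by Z-LaP Tracker, a DeepLabCut model, and averaged over 48 larvae per compound. Every value gives the compound mean minus the vehicle control mean, in percentage points.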

[2] = tested on: Danio rerio larvae (5 dpf); assay: difference in startle response vs DMSO (percentage points); higher = stronger startle than DMSO
Procedure, shortened: as §1

[3] = tested on: Danio rerio larvae (5 dpf); assay: difference in activity during first hour vs DMSO (percentage points); higher = more activity than DMSO
Procedure, shortened: as §1

[4] = tested on: Danio rerio larvae (5 dpf); assay: difference in habituation to acoustic stimuli vs DMSO (percentage points); higher = more habituation than DMSO
Procedure, shortened: as §1

[5] = tested on: Danio rerio larvae (5 dpf); assay: difference in combined optomotor response to red, green and blue moving lines vs DMSO (percentage points); higher = stronger optomotor response than DMSO
Procedure, shortened: as §1

SMILES	difference in excitability [1]	difference in startle response [2]	difference in activity during first hour [3]	difference in habituation to acoustic stimuli [4]	difference [5]
CCC(=O)NC[C@@H]1C[C@H]1c1cccc2c1CCO2 [Tasimelteon]	25	6.9	-17.9	-3.17	11.5
CC(C)(Oc1ccc(C(=O)c2ccc(Cl)cc2)cc1)C(=O)O [Fenofibric Acid]	2.08	4.69	11.8	0.387	6.16
COc1ccccc1OCC(O)CN1CCN(CC(=O)Nc2c(C)cccc2C)CC1 (stereo not given) [Ranolazine (hydrochloride)]	14.6	-5.16	4.7	3.56	2.81
CCc1c(Cl)c(O)c(Cl)c(O)c1C(=O)O[C@H]1[C@H](O)[C@H](OC)[C@H](OCC2=CC=CC[C@H](O)C(C)=C[C@H](CC)[C@@H](O[C@@H]3OC(C)(C)C(OC(=O)C(C)C)[C@H](O)[C@@H]3O)C(C)=CC(C)=CC[C@@H]([C@@H](C)O)OC2=O)O[C@@H]1C (stereo not given in full) [Fidaxomycin]	1.12	8.11	12.6	4.21	4.75
COc1ccc2cc(C(C)C(=O)O)ccc2c1 (single isomer, unassigned; (+)) [(+)-Naproxen]	3.24	2.79	-2.88	2.25	-3.32
O=P(O)(O)C(O)(Cc1cccnc1)P(=O)(O)O [Risedronate (sodium salt)]	3.7	4.04	24.7	-2.36	9.6
CC(c1cc2ccccc2s1)N(O)C(N)=O (stereo not given) [Zileuton]	3.87	-0.493	-3.58	-0.832	6
O=C(O)C(=O)O.[NH-][C@@H]1CCCC[C@H]1[NH-].[Pt+2] [Oxaliplatin]	-8.81	2.6	-6.68	11.3	1.69
O=C1c2c(O)ccc(O)c2C(=O)c2c(NCCNCCO)ccc(NCCNCCO)c21 [Mitoxantrone (hydrochloride)]	8.92	-11.2	-16.2	-16	-15.4
Cc1oncc1C(=O)Nc1ccc(C(F)(F)F)cc1 [Leflunomide]	20.4	-4.19	4.33	-10.8	2.2
CC(C)OC(=O)[C@H](C)N[P@](=O)(OC[C@H]1O[C@@H](n2ccc(=O)[nH]c2=O)[C@](C)(F)[C@@H]1O)Oc1ccccc1	-3.58	-4.12	10	1.16	6.56
C=C1CCN([C@H](C)[C@](O)(Cn2cncn2)c2ccc(F)cc2F)CC1 [Efinaconazole]	14.8	-1.57	-5.8	-7.46	1.58
CC(C)OC(=O)CCC/C=C\C[C@@H]1[C@@H](CC[C@@H](O)CCc2ccccc2)[C@H](O)C[C@@H]1O [Latanoprost]	1.84	-0.286	20.8	3.23	7.08
O=NN(CCCl)C(=O)NCCCl [Carmustine]	-3.21	2.25	1.68	0.0979	11.5
NC[C@H]1O[C@H](O[C@H]2[C@H](O)[C@@H](O[C@H]3O[C@H](CO)[C@@H](O)[C@H](N)[C@H]3O)[C@H](N)C[C@@H]2N)[C@H](N)C[C@@H]1O [Tobramycin]	25.5	-1.65	-2.18	4.43	-2.09
Nc1ccn([C@@H]2CS[C@H](CO)O2)c(=O)n1 [Lamivudine]	0.811	2.66	9.03	2.12	2.14
O=C1CCc2cc(OCCCCc3nnnn3C3CCCCC3)ccc2N1 [Cilostazol]	12.6	2.9	11.7	-4.79	0.57
CC(C)C[C@H](NC(=O)[C@H](CCc1ccccc1)NC(=O)CN1CCOCC1)C(=O)N[C@@H](Cc1ccccc1)C(=O)N[C@@H](CC(C)C)C(=O)[C@@]1(C)CO1 [Carfilzomib]	5.53	-0.402	4.53	2.38	4.24
CCCCCOc1ccc(-c2cc(-c3ccc(C(=O)N[C@H]4C[C@@H](O)[C@@H](O)NC(=O)[C@@H]5[C@@H](O)[C@@H](C)CN5C(=O)[C@H]([C@H](O)CC(N)=O)NC(=O)[C@H]([C@H](O)[C@@H](O)c5ccc(O)c(OS(=O)(=O)O)c5)NC(=O)[C@@H]5C[C@@H](O)CN5C(=O)[C@H]([C@@H](C)O)NC4=O)cc3)no2)cc1 [Micafungin (sodium salt)]	-4.69	-8.33	19.8	-1.44	-1.06
C[C@H]1COc2c(N3CCN(C)CC3)c(F)cc3c(=O)c(C(=O)O)cn1c23 [Levofloxacin]	-4.09	1.07	16.5	2.74	4.84
CCOC(=O)c1ncn2c1CN(C)C(=O)c1cc(F)ccc1-2 [Flumazenil]	3.25	7.64	0.681	2.54	3.91
NC[C@@H](O)c1ccc(O)c(O)c1 [L-(-)-Norepinephrine (bitartrate hydrate)]	5.69	-4.59	23	-6.22	6.76
Nc1nc(O)c2ncn(CCC(CO)CO)c2n1 [Penciclovir]	7.86	12.1	13.9	-1.73	11.3
CNC(=O)c1cc(Oc2ccc(NC(=O)Nc3ccc(Cl)c(C(F)(F)F)c3)cc2)ccn1 [Sorafenib]	19.5	-6.25	-3.15	-3.01	-2.71

SMILES	difference in excitability [1]	difference in startle response [2]	difference in activity during first hour [3]	difference in habituation to acoustic stimuli [4]	difference [5]
CCCc1nn(C)c2c(=O)[nH]c(-c3cc(S(=O)(=O)N4CCN(C)CC4)ccc3OCC)nc12 [Sildenafil Citrate]	4.08	-0.935	-7.02	-0.835	5.26
O=C(O)CCc1nc(-c2ccccc2)c(-c2ccccc2)o1 [Oxaprozin]	17.9	-7.37	3.28	-4.84	-6.06
CC(C)(C)NCC(O)c1ccc(O)c(CO)c1 (stereo not given) [Salbutamol]	8.67	1.17	20.7	-4.78	5.67
COC(=O)c1ccc2c(c1)NC(=O)/C2=C(\Nc1ccc(N(C)C(=O)CN2CCN(C)CC2)cc1)c1ccccc1	16.7	-5.51	-11.1	1.6	3.92
Nc1nc(NC2CC2)c2ncn([C@H]3C=C[C@@H](CO)C3)c2n1 [Abacavir (sulfate)]	-1.01	-0.154	7.36	-0.118	5.64
CN(C)CCC=C1c2ccccc2C=Cc2ccccc21 [Cyclobenzaprine (hydrochloride)]	17.5	-6.94	6.26	-8.81	14.9
O=C(c1cc(Cc2n[nH]c(=O)c3ccccc23)ccc1F)N1CCN(C(=O)C2CC2)CC1 [Olaparib]	-5.41	-4.44	2.13	-3.55	4.86
Cc1ccc(O)c([C@H](CCN(C(C)C)C(C)C)c2ccccc2)c1 [Tolterodine (tartrate)]	11.1	-0.221	-20.3	-5.38	-10.6
CCN(CC)C(=S)SSC(=S)N(CC)CC [Disulfiram]	12.2	-15.9	38.4	-13	-9.71
CN1CCC[C@@H]1Cc1c[nH]c2ccc(CCS(=O)(=O)c3ccccc3)cc12 [Eletriptan]	0.175	-8.65	6.02	-5.47	-0.217
CCNC(=O)CCC/C=C\C[C@@H]1[C@@H](/C=C/[C@@H](O)CCc2ccccc2)[C@H](O)C[C@@H]1O [17-phenyl trinor Prostaglandin F2α ethyl amide]	12.5	-5.26	14.8	-0.264	7.13
CC#CCC(C)[C@H](O)/C=C/[C@@H]1[C@H]2C/C(=C/CCCC(=O)O)C[C@H]2C[C@H]1O (stereo not given in full) [Iloprost]	-3.4	-1.91	1.64	-1.61	1.64
CC=CC(=O)N(CC)c1ccccc1C [Crotamiton]	0.486	3.97	-3.58	4.95	-3.13
CC1=Nc2ccc(Cl)cc2S(=O)(=O)N1 [Diazoxide]	-4.99	1.05	4.03	-3.84	5.23
O=C(Nc1c(Cl)cncc1Cl)c1ccc(OC(F)F)c(OCC2CC2)c1 [Roflumilast]	18.7	-2.74	-14.9	-8.84	-5.57
C#C[C@]1(O)CC[C@H]2[C@@H]3CCc4cc(O)ccc4[C@H]3CC[C@@]21C [Ethynyl Estradiol]	3.58	-3.27	-24	-11	-17.5
Nc1nc(Cl)nc2c1ncn2[C@H]1C[C@H](O)[C@@H](CO)O1 [Cladribine]	-6.72	-0.563	-3.5	-0.582	8.45
Cn1c(=O)c2[nH]cnc2n(C)c1=O [Aminophylline]	4.39	0.67	2.88	-3.14	8.05
CN1CCCC(n2nc(Cc3ccc(Cl)cc3)c3ccccc3c2=O)CC1 (stereo not given) [Azelastine (hydrochloride)]	19.9	1.87	-5.88	-2.38	3.47
OC[C@H]1O[C@@H](c2ccc(Cl)c(Cc3ccc(O[C@H]4CCOC4)cc3)c2)[C@H](O)[C@@H](O)[C@@H]1O [Empagliflozin]	2.31	-2.32	18.8	-5.57	4.06
C=C1CC[C@H](O)C/C1=C/C=C1\CCC[C@]2(C)[C@@H]([C@H](C)/C=C/[C@H](C)C(C)C)CC[C@@H]12 [Vitamin D2]	3.72	-5.12	3.16	2.67	8.48
O=c1[nH]c(=O)n([C@H]2C[C@H](O)[C@@H](CO)O2)cc1F [Floxuridine]	5.02	-2.11	5.28	-3.55	1.72
CC[C@H]1OC(=O)[C@H](C)[C@@H](O[C@H]2C[C@@](C)(OC)[C@@H](O)[C@H](C)O2)[C@H](C)[C@@H](O[C@@H]2O[C@H](C)C[C@H](N(C)C)[C@H]2O)[C@](C)(OC)C[C@@H](C)C(=O)[C@H](C)[C@@H](O)[C@]1(C)O [Clarithromycin]	7.19	1.97	11.7	-1.55	6.95
